The results in this text go back to PubChem BioAssay (NCATS).

Inconclusive results are not listed. A call without a number means that no potency is given here. Calls of active or inactive are those of the source. The call rests on the fitted dose curve; in most records, active means well fitted cell-killing curve with a large enough effect; inconclusive means small, poorly fitted or top-dose-only effect; inactive means flat fitted curve, though single readings scatter.
Potency means the concentration at half of the fitted maximal effect.

A short description of the assay: qHTS of pediatric cancer cell lines to identify multiple opportunities for drug repurposing: Primary screen for TC32 cells (AID 1347089). Further: nearly all actives have a fitted effect of over 60% in size. The conditions noted are these: TC32 Ewing sarcoma viability, CellTiter-Glo luminescence, 48 h; series mostly up to 45.8 µM. Summed up:
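In the primary qHTS, MIPE compounds were tested at 11 concentrations (0.78 nM to 46 µM) and NPC compounds at 8 (0.59 nM to 46 µM) on TC32 cells for 48 h. CellTiter-Glo luminescence gave viability.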
(qHTS replaces the single test concentration by a dilution series.)
Consider `COc1nc(C)cnc1NS(=O)(=O)c1cccnc1-c1ccc(-c2nnco2)cc1`, for which the Potency entry was “inactive”.
Take `C[C@@H](N)c1ccc(C(=O)Nc2ccnc3[nH]ccc23)cc1`: the Potency result was “inactive”.
Take `CCCC1OC2C[C@@H]3[C@H]4CCC5=CC(=O)C=C[C@]5(C)[C@H]4C(O)C[C@]3(C)[C@]2(C(=O)CO)O1` (stereo not given in full): the Potency entry is “inactive”.
Take `O=C(O)C1=NC(C(=O)O)CC(C=CN2c3cc(O)c(OC4OC(CO)C(O)C(O)C4O)cc3CC2C(=O)O)=C1` (stereo not given): the Potency entry was “inactive”.
On to `Cc1cc2nc3c(=O)[nH]c(=O)nc-3n(CC(O)C(O)C(O)CO)c2cc1C` (stereo not given), for which the Potency entry was “inactive”.
Consider `Cc1ccc(S(=O)(=O)OCC(=O)Nc2ccc(C(=O)O)c(O)c2)cc1`, for which the Potency result was “inactive”.
As to `CC1(C)OC2CC3C4CC(F)C5=CC(=O)C=CC5(C)C4C(O)CC3(C)[C@]2(C(=O)CO)O1` (stereo not given in full), the Potency result was “inactive”.
The value for `Cc1ccc(C(=O)N(CCCN)[C@@H](c2oc3cc(Cl)ccc3c(=O)c2Cc2ccccc2)C(C)C)cc1` was 3.3 nM (active); that for `CN1c2ccccc2C(=O)N2CCc3c([nH]c4ccccc34)C21` (stereo not given) was “inactive”; that for `Cc1cc(C(C)Nc2ccccc2)c2nc(N3CCOCC3)cc(=O)n2c1` (stereo not given) was “inactive”.
For the compound `CCN1C[C@H](C)n2c(c(O)c3c(=O)n(Cc4ccc(F)c(Cl)c4)nc(C(=O)NC)c32)C1=O`, the Potency result was “inactive”.
Then `NCC1CCC(C(=O)O)CC1` (stereo not given), with “inactive”; and `CCNC(=O)CCCC=CC[C@@H]1[C@H](C=CC(O)CCc2ccccc2)[C@@H](O)C[C@@H]1O` (stereo not given in full), with “inactive”; and `c1cc(OCCN2CCCCC2)cc(-c2n[nH]c3ccc(-c4ncn[nH]4)cc23)c1`, with “inactive”.
Take `O=C(NC[C@H](O)CO)c1ccncc1Nc1ccc(I)cc1F`: the Potency entry was “inactive”.
As for `COc1cc2ncn(-c3cc(OCc4ccccc4S(C)(=O)=O)c(C#N)s3)c2cc1OC`, the Potency entry was “inactive”.
For `COc1cc(Nc2nc3ccccc3nc2NS(=O)(=O)c2ccc(NC(=O)c3ccc(C)c(OC)c3)cc2)cc(OC)c1`, the Potency entry is “inactive”.
For `CNC(=O)[C@H](CC1=CN=C2C=CCC=C12)NC(=O)[C@@H](CC(=O)NO)CC(C)C`, the Potency entry is “inactive”.
The value for `CN(C)c1ccccc1CN1CCCN(Cc2ccccc2N(C)C)C1c1ccncc1` was “inactive”.
With `C[C@H](c1ccc(F)cc1CCCC(=O)O)N(c1cc(F)ccc1F)S(=O)(=O)c1ccc(Cl)cc1`, the Potency entry is “inactive”.
For `CCCCC[C@H](O)C=C[C@H]1[C@H](O)CC(=O)[C@H]1CCCCCCC(=O)O`, the Potency result is “inactive”.
Regarding `Cc1cnc(-c2cc(N3CCN(C(=O)CCS(C)(=O)=O)CC3)ncc2Cl)c(C)c1`, the Potency result was “inactive”.
Consider `COc1cc(F)c(C(C)C)cc1-c1ccc(C(F)(F)F)cc1CN1C(=O)O[C@H](c2cc(C(F)(F)F)cc(C(F)(F)F)c2)[C@@H]1C`, for which the Potency entry was “inactive”.
As for `CCN1CCN(c2ccc(Nc3cc(N(C)C(=O)Nc4c(Cl)c(OC)cc(OC)c4Cl)ncn3)cc2)CC1`, the Potency entry is “inactive”.
For `CNC(=O)c1ccc2c(C(=Nc3cccc(CN(C)C)c3)c3ccccc3)c(O)[nH]c2c1`, the Potency entry is “inactive”.
In the case of `CN(C)CCOc1ccc(C(=C(CCCl)c2ccccc2)c2ccccc2)cc1`, the Potency result is “inactive”.
The value for `Nc1[nH]nc2nnc(-c3c(-c4ccccc4)nn4ccccc34)cc12` was “inactive”; that for `Cc1cc(CS(=O)(=O)c2ccccc2)cc(OCc2ccc(CN3CCC[C@H]3CO)cc2)c1` was “inactive”.
For the compound `COC(=O)N1CCN(Cc2cccc(NC(=O)Nc3ccc(C)nc3)c2F)CC1`, the Potency result was “inactive”.
As to `CC[C@H](C=C[C@@H](C)[C@H]1CC[C@H]2[C@@H]3CC=C4C[C@@H](O)CC[C@]4(C)[C@@H]3CC[C@]12C)C(C)C`, the Potency result was “inactive”.
In the case of `CN(C)CCN(Cc1ccc(Cl)cc1)c1ccccn1`, the Potency result was “inactive”.
As to `CC(=O)N1CCN(c2ccc(OCc3nn(C)c(C)c3-c3cccc4c(CCCOc5cc(C)c(Cl)c(C)c5)c(C(=O)O)n(Cc5cccnc5)c34)cc2)CC1`, the Potency result is “inactive”.
Regarding `CC(C)CN(C[C@H](O)[C@H](Cc1ccccc1)NC(=O)O[C@H]1CCOC1)S(=O)(=O)c1ccc(N)cc1`, the Potency result was “inactive”.
As for `CC(C)CN(C[C@@H](O)[C@H](Cc1ccccc1)NC(=O)O[C@H]1CO[C@H]2OCC[C@H]21)S(=O)(=O)c1ccc(N)cc1`, the Potency entry was “inactive”.
As for `O=c1cc(-c2ccc(O)c(O)c2)oc2cc(O)cc(O)c12`, the Potency entry is “inactive”.
For `Cc1ccc(NC(=O)Nc2cc(C(F)(F)F)ccc2F)cc1Nc1ccc2c(c1)NC(=O)C2=Cc1ccc[nH]1`, the Potency result was “inactive”.
As for `Oc1ccc(C=Cc2cc(O)cc(O)c2)cc1`, the Potency result was “inactive”.
As to `CN1CCN2c3ncccc3Cc3ccccc3C2C1` (stereo not given), the Potency result was “inactive”.
The value for `NS(=O)(=O)c1cc(Cl)c(Cl)c(S(N)(=O)=O)c1` was “inactive”.
With `N=C1SC(=Cc2ccc(-c3ccc4c(c3)C(=O)NC4=O)o2)C(=O)N1c1ccc(Br)cc1`, the Potency entry is “inactive”.
